FUS yeast rescue: suppressors of FUS proteinopathy in yeast; S. cerevisiae FUS-expressing, growth rescue, OD600, 24 h; Potency, µM (series often up to 76.6 µM), actives largely listed as activators; 390,000 compounds, 0.24% hits;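 note: plate controls were DMSO vehicle for no effect and reference control for full effect; nearly all actives have a fitted effect of over 55% in size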
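Galactose (2%) drives FUS expression in yeast precultured in raffinose; seeding density OD 0.005. Test compounds incubated 24hr at 30C and 99% humidity before absorbance at 600 nm was measured.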
PINK1 expr mod: PINK1 expression modulation. PINK1 immunofluorescence, high-content cytometry, 24 h. Potency, µM (highest dose often 76.6 µM), inactives show at the top dose activation (PINK1 increase), most hits filed as activators. 410,000 compounds, 0.2% hits; active = well fitted activation curve with a large enough effect; inconclusive = small, poorly fitted or top-dose-only effect; cell line not stated here; note: % of control where 0% means no effect; nearly all actives have a fitted effect of over 65% in size
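PINK1 protein, normally rapidly degraded, was detected by immunofluorescence after 24 hour compound treatment of a stable cell line. Titration data (5 concentrations) came from laser-scanning cytometry, with CCCP-treated wells as controls.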
Glioma ERSR ind: induces the endoplasmic reticulum stress response in human glioma cells; 420,000 compounds, 0.02% hits; U87-MG GRP78 promoter luciferase reporter, 16 h; AID 602332; Potency, µM, for inactives: top-dose activation, hits mostly activators; note: series mostly up to about 76 µM; % of control where 0% means no effect; nearly all actives have a fitted effect of over 35% in size
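Stably transfected U87-MG glioma cells carrying a GRP78-based luciferase sensor; 16 h compound incubation. Luminescence end-point read 10 min after Bright-Glo addition at room temperature.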
Vif-A3G inh: inhibitors of Vif-APOBEC3G interaction; Q9HC16; HeLa A3G-eYFP + Vif (tagged APOBEC3G with the HIV-1 protein that degrades it), YFP fluorescence, overnight; Potency, µM (highest dose often 46.1 µM), without a hit: at the highest dose activity, negative = active, most hits filed as inhibitors; 410,000 compounds, 0.076% hits; AID 602310; note: % is set by controls: 0 for no effect and ±100 for the full control effect; nearly all actives have a fitted effect of over 60% in size
Target sequence (Q9HC16 whole entry, looked up): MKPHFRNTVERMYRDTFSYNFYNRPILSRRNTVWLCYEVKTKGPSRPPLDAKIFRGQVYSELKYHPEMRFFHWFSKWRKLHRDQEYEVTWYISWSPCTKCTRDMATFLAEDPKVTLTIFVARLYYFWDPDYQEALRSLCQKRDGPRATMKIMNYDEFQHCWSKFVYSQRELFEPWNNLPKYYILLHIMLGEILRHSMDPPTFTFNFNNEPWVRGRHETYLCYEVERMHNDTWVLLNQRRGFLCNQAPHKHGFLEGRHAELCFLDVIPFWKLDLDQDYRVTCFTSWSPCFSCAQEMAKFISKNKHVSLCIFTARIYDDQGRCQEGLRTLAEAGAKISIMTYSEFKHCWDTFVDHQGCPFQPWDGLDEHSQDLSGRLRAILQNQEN
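Read-out is eYFP fluorescence (Ex 488/Em 500-530) from Vif-expressing HeLa A3G-eYFP cells; more signal means A3G escaped Vif-mediated degradation. Cells plated overnight, compound pinned in, incubated overnight at 37 deg C.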
Vif-APOBEC3F blk: blocks the Vif interaction with APOBEC3F. HeLa A3F-eYFP + Vif (tagged APOBEC3F with the HIV-1 protein that degrades it), YFP fluorescence increase. Potency, µM (titrated, usually from 46.1 µM), for the others: at the top dose activity, negative = active. 390,000 compounds, 0.2% hits. AID 602313; note: % of control where 0% means no effect; nearly all actives have a fitted effect of over 65% in size
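Fluorescence increase (Ex 488/Em 500-530) after overnight compound treatment at 37 deg C flags inhibition of Vif-driven A3F-eYFP loss in stable HeLa A3F-eYFP/Vif cells seeded overnight beforehand.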
Abeta yeast res: restores growth of yeast expressing A-beta42 peptide; yeast expressing A-beta42, growth rescue, OD600, 48 h; response scale: 0% DMSO, 100% iron-clioquinol control; Potency, µM (highest dose often 46.1 µM), usual class: activators; 410,000 compounds, 0.063% hits; note: nearly all actives have a fitted effect of over 55% in size
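Growth rescue measured by 600 nm absorbance after 48 h yeast culture at 30 C with compound. Values normalized between DMSO and an equimolar ferric chloride plus clioquinol control.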
* hit, by the source's call; i = inactive; ? = inconclusive; nt = not tested or not shown; [ ] = dose if it differs, or a comment. Sampled rows, rich in hits. Any-hit rate of the full collection: about 0.69%. Unless noted, calls come from the whole dose curve; as a rule, active = well fitted curve in the direction sought with a large enough effect; inconclusive = small, poorly fitted or top-dose-only effect, or another doubt; inactive = no such curve, though single readings can be large; an effect the other way counts as inactive or inconclusive. Potency is the fitted concentration of half-maximal effect.

SMILES | FUS yeast rescue | PINK1 expr mod | Glioma ERSR ind | Vif-A3G inh | Vif-APOBEC3F blk | Abeta yeast res
O=S(=O)(Nc1nc2ccccc2nc1N1CCN(c2ccccc2)CC1)c1ccc(F)cc1 | nt | 15% | -1% | ? | 22µM* | i
COc1ccccc1OCC(=O)N/N=C/C=C/c1ccc([N+](=O)[O-])o1 | nt | ? | -8% | ? | 10µM* | i
COc1ccc(C(=O)NC(C)CCc2ccccc2)cc1[N+](=O)[O-] (stereo not given) | i | -1% | -5% | 4% | -13% | i
COc1cc(/C=C2/SC(=S)N(CCC(=O)Nc3ccccc3)C2=O)cc(OC)c1OC | i | 1% | -4% | ? | 11µM* | i
CSc1nsc2nc(=O)c(/C=C3\C(C)=Nc4ccc(C)cc43)c(N)n12 | i | 1% | -5% | ? | ? | i
COc1cc(OC)c2c(-c3ccccc3)cc(=O)oc2c1 | i | 1% | -4% | ? | -2% | i
CCN1CC=C2C(C1)C(c1ccc(Cl)s1)C(C#N)=C(N)C2(C#N)C#N (stereo not given) | i | 6.3µM* | -2% | -23% | ? | i
O=Cc1cnc(N2CCCCC2)s1 | i | -2% | -1% | -3% | 1% | i
Cn1cc(/C=C2\SC(=O)N(c3ccc(O)cc3)C2=O)c2ccccc21 | i | 6% | 4% | -14% | ? | i
Cc1cc(N/N=C/c2ccc([N+](=O)[O-])o2)nc2ccccc12 | i | ? | 3% | 11µM* | ? | i
COC(=O)[C@@]12C[C@@H](CC(=O)NCc3ccc(OC)c(OC)c3)C(=O)N(Cc3ccc4c(c3)OCO4)C1=CCC(C)(C)C2 | 13µM* | nt | nt | nt | nt | i
O=C(Nc1ccc2c(c1)CCC2)c1cccc(S(=O)(=O)N2CCN(c3ccccc3)CC2)c1 | 14µM* | -4% | -3% | 2% | 4% | i
Nc1nc(Cl)cc(N2CCC(c3cc(-c4ccc(Cl)cc4Cl)n[nH]3)CC2)n1 | 13µM* | 7%[38.3 µM] | -6% | -2% | -26% | i
CCOC(=O)C1=C(Cc2ccc(F)cc2)C(=O)c2ccccc2C1=O | i | 10%[38.3 µM] | ? | ? | 25µM* | i
CSc1ccccc1NC(=O)COC(=O)CCC(=O)c1ccc(F)cc1 | i | -1% | -3% | -1% | -1% | i
CCC1(C)CC2(CCCN(CCC(O)(c3ccccc3)c3ccccc3)C2)CCO1 (stereo not given) | i | 45µM* | -5% | -2% | -2% | i
Cc1ccc(NC(=O)c2ccc(NCC3CCCO3)c([N+](=O)[O-])c2)cc1Cl (stereo not given) | i | ? | -4% | -26% | 11µM* | i
CCCCn1c(SCc2nc3ccccc3s2)nc2cc(S(N)(=O)=O)ccc21 | 22µM* | 3%[38.3 µM] | -3% | -3% | 2% | i
COc1ccc(-c2oc3ccc(N4CCOCC4)cc3c2/C=C/c2ccc(OC)c(OC)c2)cc1 | 13µM* | 3% | -2% | -5% | 2% | i
COc1cnc(-c2ccccn2)nc1Sc1ccccc1Cl | i | -4%[38.3 µM] | 4% | 3% | -8% | 11µM*
Cc1cc2c(N=O)c(NO)ccc2[nH]1 | nt | 0% | -2% | 5.6µM* | ? | i
CN(C)NC(=S)Nc1cccc(C(F)(F)F)c1 | i | 0% | -1% | -3% | 10% | ?
COC(=O)[C@@H]1CCCN1C(=O)c1c(OC)cc(=O)n2c1CCN(Cc1cc(OC)ccc1F)CC2 | nt | -1% | -3% | nt | nt | nt
Cc1ccc(NC(=S)NNC(=O)c2cccc([N+](=O)[O-])c2)cc1Cl | i | 35µM* | 1% | -9% | 9% | ?
COC(=O)c1ccc(Nc2c([N+](=O)[O-])ccc3nonc23)cc1 | i | 14µM* | -3% | ? | 25µM* | i
SMILES | FUS yeast rescue | PINK1 expr mod | Glioma ERSR ind | Vif-A3G inh | Vif-APOBEC3F blk | Abeta yeast res
CS(=O)(=O)N1CCN(/[N+]([O-])=N/Oc2ccc([N+](=O)[O-])cc2[N+](=O)[O-])CC1 (tested in a mixture with another compound) | nt | -1% | -5% | -1% | nt | nt
CCOC(=O)c1ccc(Nc2nc3ccccc3nc2NS(=O)(=O)c2ccc(Cl)cc2)cc1 | i | 1% | -3% | -27% | 7.1µM* | i
Cc1ccc([N+](=O)[O-])cc1N=Nc1c(C)[nH]n(C(N)=S)c1=O | i | 1% | -3% | -1% | 0% | i
CC(C)(C)CC(C)(C)NC(=O)Nc1cccc([N+](=O)[O-])c1 | i | 14µM* | -5% | 4% | 5% | i
COc1ccc(NC(=O)CN(C)C(=O)c2cccc(S(=O)(=O)N3CCN(c4ccc(F)cc4)CC3)c2)cc1 | 22µM* | 0% | -4% | -1% | -3% | i
COc1ccc(/C=C/C(=O)NC(=S)NNC(=O)c2ccco2)cc1OC | i | 8% | 0% | -17% | -6% | i
Cc1nn(C)cc1CN1CCOc2ccc(C(C)(O)COc3ccccc3)cc2C1 (stereo not given) | nt | 0% | -5% | nt | nt | nt
CC(C)(C)c1ccc(C(=O)Nc2cccc([N+](=O)[O-])c2)cc1 | nt | 45µM* | 2% | 0% | -24% | i
O=C(c1cnn(-c2nccc(-c3ccccc3C(F)(F)F)n2)c1C1CC1)N1CCN(CCO)CC1 | nt | 0% | -2% | nt | nt | nt
COc1ccc(N2C(=O)c3ccccc3NC2c2ccc(OC)c(COc3ccccn3)c2)cc1 (stereo not given) | i | 1% | 1% | 0% | -4% | i
Cc1ccc(CN2CCOc3ccc(CN4CCN(CCO)CC4)cc3C2)s1 | nt | 0% | -4% | nt | nt | nt
C=CCNC(=S)N/N=C/c1ccc(C(C)(C)C)cc1 | i | 5% | 6% | 0% | ? | 7.9µM*
Cc1sc2ncn(CC(=O)N3CCN(c4ccc(F)cc4)CC3)c(=O)c2c1S(=O)(=O)N1CCC(C)CC1 | i | 1% | 0% | 0% | 8% | i
O=S(=O)(c1ccc(Cl)cc1)N1CCCc2ccccc21 | i | 3% | 4% | -12% | -4% | i
CC(=O)c1ccc(F)c(-c2cc(C)cc3c2OC(CNC(=O)Cc2ccc4c(c2)OCO4)C3)c1 (stereo not given) | nt | 1% | -5% | nt | nt | nt
NNC(=O)c1cc(-c2cccs2)nc2ccccc12 | i | 6% | 1% | ? | -6% | i
Cc1cnc(-n2ncc(C(=O)N(C)CCc3ccccn3)c2-c2cccs2)nc1-c1ccc(F)cc1 | nt | 1% | -3% | nt | nt | nt
Cc1cc(C(=O)N(Cc2cc3cc4c(cc3nc2N2CCOCC2)CCC4)CC2CCCO2)c(=O)[nH]c1C (stereo not given) | nt | 0% | 4% | nt | nt | nt
